Data taken from PubChem BioAssay (NCI).
“And” between values parts separate entries of the source, which are not always exact repeats. Equal values may be shown once. The panel holds about 79,000 compounds, 15% with a hit somewhere; the sample as a whole holds those more often. A number with no mark means an inactive call. The source made the active and inactive calls. Cut-off read from the data, not from the text of the source: active = growth inhibition above about 70%; inactive = the rest. Where a SMILES comes first, the peptide text is derived from it.

Assays:
[1] = NCI Yeast Anticancer Drug Screen. Data for the rad50 strain (AID 155);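 note: 0% = growth of vehicle-only cultures of the same strain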; details: S. cerevisiae rad50 strain growth inhibition, stronger effect = higher value; at 50.0 µM unless noted
Procedure, shortened: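 Inhibition values express reduced yeast growth in compound-treated cultures relative to vehicle-treated controls.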

[2] = NCI Yeast Anticancer Drug Screen. Data for the mec2-1 strain (AID 157); details: S. cerevisiae mec2-1 strain, stronger effect = higher value; at 50.0 µM unless noted
Procedure, shortened: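 Compounds were applied to mec2-1 yeast cells. Their growth was then compared with that of vehicle-treated cultures to give growth inhibition.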

[3] = NCI Yeast Anticancer Drug Screen. Data for the sgs1 mgt1 strain (AID 161);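 note: 0% = growth of cultures given vehicle only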; details: S. cerevisiae sgs1 mgt1 strain, stronger effect = higher value; at 50.0 µM unless noted
Procedure, shortened: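 This yeast growth screen uses a strain with defined DNA-repair lesions; compound-treated growth is compared with vehicle-treated growth.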

[4] = NCI Yeast Anticancer Drug Screen. Data for the cln2 rad14 strain (AID 165);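 note: 0% = growth equal to vehicle treated cultures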; details: S. cerevisiae cln2 rad14 strain, stronger effect = higher value; at 50.0 µM unless noted
Procedure, shortened: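 Strain: cln2 rad14 yeast, altered in cell cycle control and DNA damage repair. Read-out: growth inhibition vs vehicle.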

[5] = NCI Yeast Anticancer Drug Screen. Data for the bub3 strain (AID 167); details: S. cerevisiae bub3 mutant strain, stronger effect = higher value; at 50.0 µM unless noted
Procedure, shortened: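 Steps: expose the mutant yeast strain to compound; grow alongside vehicle-treated cultures; measure growth; express inhibition against the vehicle cultures.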

[6] = NCI Yeast Anticancer Drug Screen. Data for the mlh1 rad18 strain (AID 175); details: S. cerevisiae mlh1 rad18 strain growth inhibition, stronger effect = higher value; at 50.0 µM unless noted
Procedure, shortened: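 A repair-deficient yeast strain is exposed to test compound, and growth is scored relative to vehicle-treated controls.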

SMILES	growth inhibition [1]	growth inhibition [2]	growth inhibition [3]	growth inhibition [4]	growth inhibition [5]	growth inhibition [6]
CC(C)CN(CC(C)C)C(=O)c1ccccc1	2.3%	8.2%	1.1%	8.85%	4.9%	2.4%
CC(C)(C)C(=O)/C(=C/C(=O)O)C(C)(C)C	-0.1%	10.7%	1.25%	7.6%	-0.9%	-0.95%
CCCCN(Cc1ccccc1)C(=S)Nc1ccccc1	17.4%	47.8%	64.4%	1.85%	63.5%	67.3%
CC(C)N(C(=S)S)C(C)C	9.5%	4.95%	16.6%	-0.65%	-26.4%	-19.2%
O=c1oc(-c2ccccc2CCl)nc2ccccc12	0.95%	-17.1%	15.8%	15.3%	-13.8%	-5.9%
CC(O)C(=O)OCCOc1ccc(Cl)cc1Cl (stereo not drawn)	7.75%	10.3%	27.3%	-38.1%	31.3%	28.2%
C=C(C)C(C)/C(C)=N/NC(N)=O (stereo not drawn) (tested in a mixture with another compound)	6.85%	3.3%	-5.75%	10.4%	10.6%	-15.8%
NC(=O)C1(N2CCCC2)CCN(Cc2ccccc2)CC1	-9.2%	-18.9%	-17.6%	-1.6%	-10.6%	-15.8%
Cc1c(Cl)cccc1NC(=O)C(=O)c1c(O)c2ccc(O)cc2oc1=O	4.8%	1.25%	-19.1%	3.45%	-15.6%	5.35%
C=CCC(C)(O)CCC(C)(O)CC=C (stereo not drawn)	-1.95%	-14.6%	-8.3%	1.2%	0.95%	8.2%
O=c1[nH]n(Cc2ccccc2CCl)c2ccc([N+](=O)[O-])cc12	24.1%	13.3%	-10.8%	24%	4.1%	3.7%
CCc1n[nH]c(=O)n1NC(=O)c1ccccc1C(=O)O	15.8%	11.8%	15.2%	20.6%	25.9%	16.2%
OCCCCC(O)CO (stereo not drawn)	-2.55%	-13.7%	-1.1%	-8.65%	-18.6%	-7.3%
Cc1cc(Cl)ccc1NC(=O)Oc1ccc(C#N)cc1	-13.8%	-18.4%	-25.2%	-10.6%	-17.1%	-19.4%
Cc1cc(C(C)(C)C)cc(CNC2CCCCC2)c1O	-4.35%	-27.4%	-25.4%	-18%	-35.2%	10.2%
COc1cc2c(cc1OCc1ccccc1)C(Cc1cc(Br)sc1Br)=NCC2	57.8%	58.5%	54%	50.3%	70.5% (active)	43.4%
CCc1ccc2c(c1)CCCC2(C)C	-2.5%	-10.2%	2.25%	-8.3%	0.3%	-0.05%
CCCOCC[N+](C)(C)C	1.65%	-21.9%	8.65%	-34.5%	-8.9%	-8.9%
CNC(=O)CNC(=O)C(NC(=O)CNC(=O)C1CCCN1C(=O)C(C)NC(=O)C(NC(C)=O)C(C)C)C(C)C (stereo not drawn) (Ac-VAPGVG-NHMe; configuration not given here)	0.3%	-13.9%	3.55%	-6.6%	-11.7%	-4.75%

SMILES	growth inhibition [1]	growth inhibition [2]	growth inhibition [3]	growth inhibition [4]	growth inhibition [5]	growth inhibition [6]
CCOC(OCC)c1cc(=O)[nH]c(NC(C)=O)n1	-1.15%	0.05%	10%	-11.9%	-1.25%	5.4%
Cc1ccc(S(=O)(=O)/C=C(/SC#N)C2CCCCC2)cc1	32.5%	90.6% (active)	69.5%	17.9%	83.1% (active)	79.7% (active)
COC(=O)CCC1(C)C2CCC1(C)/C(=N/O)C2 (stereo not drawn)	-10.2%	3.15%	2.35%	0.45%	-21.1%	6.7%
C/C=C1\CC2C=CC1C2 (stereo not drawn) (tested in a mixture with another compound)	5.35%	-15.4%	3.25%	0.5%	11.6%	8.15%
CN1C(=O)N(C)C2(O)c3ccccc3C(=O)C12O (stereo not drawn)	14.6%	2.9%	18.9%	15%	19.8%	38.9%
COC(=O)C1CCC(=O)N1Cc1cccs1 (stereo not drawn)	-22.9%	-1.7%	-11.1%	22.1%	3.55%	-13.2%
COC(=O)c1cc(NC(=O)Nc2cc(C(F)(F)F)ccc2Cl)cc(C(=O)OC)c1	-24.2%	-32%	-9.65%	-22.9%	-0.55%	-38.2%
[O-][N+](=Nc1ccc2c(c1)Cc1ccccc1-2)c1ccc2c(c1)Cc1ccccc1-2	25.7%	-20.2%	25.1%	-19.1%	0.35%	-7%
CCOC(C)=Nc1cc(OC)cc2c1NC(=O)CCS2	-28.9%	-20.1%	-36.6%	-50%	5.6%	-40.2%
CN1CC(c2ccccc2)C(O)(C2(c3ccccc3)CN(C)CC(c3ccccc3)C2=O)C(c2ccccc2)C1 (stereo not drawn)	5.7%	7.25%	-30.4%	-6.7%	-17.4%	-7.65%
Brc1ccc2c(ccc3c2nnc2ncnn23)c1	42.5%	22.4%	16.9%	10.7%	-1.55%	42.2%
O=C(O)c1ccccc1SSc1ccccc1C(=O)O	10.2% and -7.05%	16.4% and -6.5%	-6.6% and 3.3%	4% and -26.9%	9% and -0.65%	7.85% and 9.6%
CCOC(=O)c1ccc(N(CCO)CCO)cc1	3.45%	12.4%	5.45%	-94.2%	32.5%	13.7%
Cc1cc(C)c(S(=O)(=O)Oc2ccccc2)c(C)c1	-14.9%	-7.15%	-8.5%	1.7%	11.8%	-36.7%
C#CCOCC(CCl)OC(=O)Nc1ccccc1 (stereo not drawn)	14.7%	47.1%	11.6%	11.8%	14.7%	84.4% (active)
Nc1ccc(C(=O)N/N=C/c2ccccc2O)cc1	16.9%	12.7%	4.15%	7.55%	0%	19.2%
CCC(NN)C(=O)O (stereo not drawn)	5.45%	-14.1%	-33.6%	-26%	-9.5%	-5.35%
Clc1ccc(N=NNc2ccccc2)cc1	29.6% and 6.7%	-0.85% and -2.8%	-22.9% and -22.1%	-30.1% and -10.1%	-20.1% and -6.6%	-16.4% and 30.2%
C/C(=C\CNc1ncnc2c1ncn2CCC#N)CO	-17%	13.2%	-33.2%	1.5%	14.8%	-15.9%
